Measured values as given in PubChem BioAssay AID652254 (National Center for Advancing Translational Sciences (NCATS), 2013).
Calls of active or inactive are those of the source.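 The calls were made as follows: active = potency for halving colony growth of 5 µM or lower; inconclusive = potency above 5 µM but below 10 µM; inactive = potency of 10 µM or higher.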

assay: qHTS for Inhibitors of Ubiquitin-specific Protease USP2a Using CHOP2 as the Reporter: Clonogenic Assay; conditions: clonogenic colony formation, crystal violet, 10 days
Description: Homeostasis of cellular proteins is maintained through a combination of synthesis and degradation. The pathway that accounts for the majority of protein degradation is the ubiquitin-proteasomal pathway. Ubiquitin (Ub) is highly conserved in all cells and the generation of a multi-Ub chain typically targets proteins for degradation by the proteasome. However, ubiquitination is highly reversible and dynamic. Deubiquitination, the reverse process, is catalyzed through the action of enzymes referred to as isopeptidases or deubiquitinating enzymes (DUBs). This group of enzymes is collectively responsible for maintaining adequate pools of free ubiquitin and regulating the ubiquitination status of cellular proteins. […] To further visualize and quantitate the effect of compounds on cell proliferation, a colony forming or clonogenic assay was performed in 6-well plates using HCT116 cells. […] The colonies were visualized on the Typhoon imager (GE) using Cy5 detection, and quantitated with the associated software. […]
2 mL 300 cells/well were dispensed into a 6-well plate in DMEM with 10% FBS and 1% Pen-Strep and then incubated for 48 hours at 37 deg C, 5% CO2. […] The plate is dried overnight and then read on a GE Typhoon FLA 9500 in end-point mode (Ex 635, Em Long-Pass Red Filter)

SMILES	Potency
Cc1ccc(S(=O)(=O)Nc2cc(C(F)(F)F)ccc2C(=O)Nc2nc(-c3ccccc3)cs2)cc1	3.6 µM (active)
